In PubChem BioAssay (EPA / NIEHS) one finds AC50 and outcome data, which are given here for 40 compounds.

For orientation: AC50 means the midpoint of the concentration-response curve, whichever way the signal moves.

Records with an inconclusive call do not appear. The source made the active and inactive calls. The calls were made as follows: active = hit-call score of the fitted dose curve at least 0.9, where 1 is the maximum; inconclusive = response in the unintended direction; inactive = score below 0.9.

Read-out in this test: xenobiotic metabolism (CYP1A1), CYP1A1 (gene 1543)
Kind of test: CLD_CYP1A1_48hr: CellzDirect (CLD) Gene Expression Assay for xenobiotic metabolism (CYP1A1) at 48 hours (AID 2283705). Here is the method:
CLD_48hr is a cell-based, multiplexed-readout assay that uses hepatocyte, a human liver primary cell, with measurements taken at 48 hours after chemical dosing in a 96-well plate.CLD_CYP1A1_48hr is one of 16 assay component(s) measured or calculated from the CLD_48hr assay. It is designed to make measurements of mRNA induction, a form of inducible reporter, as detected with chemiluminescence signals by Quantitative Nuclease Protection Assay (qNPA) technology.Data from the assay component CLD_CYP1A1_48hr was analyzed at the endpoint, CLD_CYP1A1_48hr, in the positive analysis fitting direction relative to DMSO as the negative control and baseline of activity. Using a type of inducible reporter, gain-of-signal activity can be used to understand changes in the reporter gene as they relate to the gene CYP1A1. Furthermore, this assay endpoint can be referred to as a primary readout. To generalize the intended target to other relatable targets, this assay endpoint is annotated to the cyp intended target family, where subfamily is xenobiotic metabolism.
Human hepatocyte cultures were treated daily for two consecutive days with fresh dosing solutions containing appropriate concentrations of the 320 ToxCast chemicals (chemical identities were blinded to CellzDirect and other ToxCast collaborators), vehicle control (0.2% DMSO), and positive control inducers as summarized in Table 1. Due to the large number of treatment groups and chemicals examined, the ToxCast chemicals were divided into two groups (spanning two independent cultures of hepatocytes from separate donor preparations (Hu778: ToxCast plates 1 and 2; Hu776: ToxCast plates 3 and 4). Each preparation of human hepatocyte cultures was treated with respective vehicle control, medium only control, set of six positive controls/reference chemicals for the five hepatic receptor pathways, and a subset of eight of the ToxCast chemicals (indoxacarb, pyrithiobac-sodium, norflurazon, cyhalofop-butyl, methomyl, thiram, acetochlor, and propiconazole). These replicate data, coupled with internal replicates designed within the blinded ToxCast chemical library, provided additional data to evaluate interindividual differences between hepatocyte preparations and their potential impact on chemical profiles.Cell morphology and integrity were evaluated using phase-contrast microscopy as an indicator of hepatocyte cell health (Tyson & Green, 1987). Cultures for each treatment group (i.e., media, vehicle [0.2% DMSO], positive control inducers [multiple concentrations], and the ToxCast chemicals [multiple concentrations]) were observed and cell morphology was assessed relative to vehicle control cultures at each harvest time point (0, 6, 24, or 48 h). […] Images were evaluated at the conclusion of the study to assess changes in cell integrity and account for the effects of chemical exposure on uncharacteristic changes in concentration-dependent gene expression profiles. The results from these determinations of apparent cytotoxicity were annotated (yes/no) alongside the corresponding qNPA data for reference.At the conclusion of each treatment period, hepatocyte cultures (96-well) were washed with 1 volume of HBSS, lysed by addition of 25 ul ArrayPlate lysis buffer (HTG, Tucson, AZ), and 70 ul/well of Denaturation Oil, denatured by incubation at 95C for 10 min, and frozen at approximately -70C until analysis by nuclease protection assay (qNPA) (Roberts et al., 2007). For qNPA analysis, cell lysates were thawed at 50C for approximately 30 min, qNPA probes were added, and samples were incubated at 95C for 10 min to begin the detection process by denaturing the target RNA, dissociating the duplexes and secondary structure hybridization. At the conclusion of the hybridization period, S1 nuclease reagent was added to each sample to digest all nonprotected nucleotides at 50C for 60-90 min. […]
With `C#CCC1=C(C)C(OC(=O)C2C(C=C(C)C)C2(C)C)CC1=O` (stereo not given), the AC50 is 33 µM (active).

In the case of `CSc1nc(NC(C)C)nc(NC(C)C)n1`, the AC50 is 20 µM (active).

As to `CC(=NC#N)N(C)Cc1ccc(Cl)nc1`, the result was inactive.

Regarding `CNC(=O)Oc1cccc2c1OC(C)(C)O2`, the outcome was inactive.

Take `COP(=O)(OC)SCn1c(=O)oc2cc(Cl)cnc21`: the compound was classed as inactive.

Take `CCOP(=S)(OCC)OC(Cl)C(Cl)(Cl)Cl` (stereo not given): the call was inactive.

In the case of `COc1cccc(C(=O)NN(C(=O)c2cc(C)cc(C)c2)C(C)(C)C)c1C`, the AC50 is 10.1 µM (active).

On to `CN(C)[C@@H]1C(=O)C(C(N)=O)=C(O)[C@@]2(O)C(=O)C3=C(O)c4c(O)cccc4[C@@](C)(O)[C@H]3[C@H](O)[C@@H]12`, for which the compound was classed as inactive.

For `C[Si](Cn1cncn1)(c1ccc(F)cc1)c1ccc(F)cc1`, the AC50 is 0.727 µM (active).

Take `CC(C)[C@H](C(=O)O[C@H](C#N)c1cccc(Oc2ccccc2)c1)c1ccc(Cl)cc1`: the AC50 was 20 µM (active).

Consider `N#CSCSC#N`, for which the AC50 is 7.26 µM (active).

For `C#CC(C)(C)NC(=O)c1cc(Cl)cc(Cl)c1`, the outcome was inactive.

With `Cc1nn(-c2cc(NS(C)(=O)=O)c(Cl)cc2Cl)c(=O)n1C(F)F`, the compound was called inactive.

`CCCCN(CC)c1c([N+](=O)[O-])cc(C(F)(F)F)cc1[N+](=O)[O-]`: the AC50 is 20 µM (active).

As to `CN(C)C(=O)Nc1cccc(C(F)(F)F)c1`, the AC50 was 7.21 µM (active).

In the case of `CSC1=N[C@@](C)(c2ccccc2)C(=O)N1Nc1ccccc1`, the AC50 was 20 µM (active).

`C=C(C)[C@H]1Cc2c(ccc3c2O[C@@H]2COc4cc(OC)c(OC)cc4[C@@H]2C3=O)O1`: the AC50 is 2 µM (active).

As for `CCOP(=S)(OCC)Oc1ccc2c(C)c(Cl)c(=O)oc2c1`, the AC50 was 1.89 µM (active).

In the case of `CCCOCC(=Nc1ccc(Cl)cc1C(F)(F)F)n1ccnc1`, the AC50 is 6.01 µM (active).

Take `CNC(=O)ON=C(C)SC`: the compound was called inactive.

Take `CCC(CC)Nc1c([N+](=O)[O-])cc(C)c(C)c1[N+](=O)[O-]`: the outcome was inactive.

For the compound `CC(COc1ccc(Oc2ccccc2)cc1)Oc1ccccn1` (stereo not given), the outcome was inactive.

With `CC1=NNC(=O)N(/N=C/c2cccnc2)C1`, the AC50 is 3.97 µM (active).

Regarding `CON=C(C(=O)OC)c1ccccc1CON=C(C)c1cccc(C(F)(F)F)c1`, the AC50 was 20 µM (active).

Take `COP(=O)(OC)OC(Br)C(Cl)(Cl)Br` (stereo not given): the compound was called inactive.

Turning to `CCOP(=S)(OCC)Oc1ccc([N+](=O)[O-])cc1`, the AC50 is 3.61 µM (active).

In the case of `CCC(=O)Nc1ccc(Cl)c(Cl)c1`, the AC50 is 4.64 µM (active).

With `CCOP(=S)(Oc1cnc(C(C)(C)C)nc1)OC(C)C` (stereo not given), the AC50 is 3.91 µM (active).

Consider `CCc1cnc(C2=NC(C)(C(C)C)C(=O)N2)c(C(=O)O)c1` (stereo not given), for which the compound was classed as inactive.

With `CCOP(=O)(NC(C)C)Oc1ccc(SC)c(C)c1` (stereo not given), the call was inactive.

Turning to `CCOP(=S)(OCC)SCCSCC`, the AC50 was 20 µM (active).

Regarding `CCCSP(=O)(OCC)Oc1ccc(Br)cc1Cl` (stereo not given), the result was inactive.

Consider `CCOP(=S)(OCC)Oc1cc(C)nc(C(C)C)n1`, for which the AC50 was 4.2 µM (active).

Take `Nc1nc(N)nc(NC2CC2)n1`: the AC50 was 11.6 µM (active).

On to `O=[N+]([O-])c1cc(C(F)(F)F)c(Cl)c([N+](=O)[O-])c1Nc1ncc(C(F)(F)F)cc1Cl`, for which the AC50 was 0.627 µM (active).

On to `COc1ccc(C(=CC(=O)N2CCOCC2)c2ccc(Cl)cc2)cc1OC`, for which the AC50 is 4.77 µM (active).

For the compound `CCc1cccc(CC)c1N(COC)C(=O)CCl`, the concentration at half-maximal activity (AC50) was 1.89 µM (active).

Turning to `CNC(=O)ON=C(SC)C(=O)N(C)C`, the compound was classed as inactive.

Consider `CCOP(=O)(OCC)Oc1cc(C)nc(C(C)C)n1`, for which the result was inactive.

For the compound `CCNc1nc(Cl)nc(NC(C)(C)C#N)n1`, the result was inactive.
